# TGFb inhibitor: inhibitors of TGF-b signaling; AID 588855; Potency, µM (titrated, usually from 46.1 µM), for the others: top-dose activity, negative = inhibition, most hits filed as inhibitors; HepG2 CAGA-GFP TGF-b/SMAD3 reporter, GFP fluorescence, 18 h; TGF-beta stimulated, 500 pg/mL final; actives 1.2% (n = 410,000); also: potency is read from the fitted curve at half-maximal effect; % is scaled to controls: 0 for no effect and ±100 for the full control effect; nearly all actives have a fitted effect of over 65% in size
#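 Smad-responsive CAGA-GFP expression was quantified in HEPG2 cells exposed to compounds and 500 pg/mL final TGF-beta for 18 h at 37 degrees C; unstimulated wells defined full inhibition.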
# DT40 TDP1 no CPT: qHTS for Inhibitors of human tyrosyl-DNA phosphodiesterase 1 (TDP1): qHTS in cells in absence of CPT; DT40 Tdp1-/- hTDP1 cells, no CPT, ATP luminescence, 48 h; Potency, µM (highest dose often 46.2 µM), without a hit: at the top dose activity change, negative = growth inhibition, most hits filed as inhibitors; actives 15% (n = 420,000); also: potency is read from the fitted curve at half-maximal effect; % is scaled to controls: 0 for no effect and ±100 for the full control effect; nearly all actives have a fitted effect of over 55% in size
#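 DT40 Tdp1-/-;hTDP1 cells, no CPT (DMSO vehicle only), 400 cells/well; compounds pin-transferred; ≥48 hr, 37 °C; CellTiter-Glo 30 min RT dark, luminescence read.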
# DT40 TDP1 CPT: growth inhibition of DT40 Tdp1-/-;hTDP1 cells with camptothecin (screen for TDP1 inhibitors). Potency, µM (top dose mostly 46.2 µM), inactives show at the highest dose activity change, negative = growth inhibition, actives largely listed as inhibitors. actives 12% (n = 420,000). AID 686979. chicken DT40 Tdp1-/-;hTDP1 cells + 20 nM CPT, ATP luminescence, 48 h; also: potency is read from the fitted curve at half-maximal effect; % is scaled to controls: 0 for no effect and ±100 for the full control effect; nearly all actives have a fitted effect of over 55% in size
#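 Cell growth measured by CellTiter-Glo luminescence after a minimum 48 h, 37 C compound exposure with 20 nM CPT in Tdp1-knockout DT40 cells stably expressing hTDP1, seeded 400/well; qHTS titration format.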
# IL1B secr inh: inhibitors of inflammasome signaling (IL-1 beta secretion) | activity change, % at 57.5 µM | actives 4.7% (n = 360,000) | THP-1 LPS/ATP IL-1B secretion, AlphaLISA, 16 h; active compounds read low; in the data active = activity change below about -50%; inconclusive = mostly about -30% to -49%; also: % is scaled to controls: 0 for no effect and ±100 for the full control effect
#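 THP-1 cells pretreated 1 hr with compounds (up to 57.5 uM final), then stimulated with LPS (250 ng/mL final) plus ATP (1.25 mM final); secreted IL-1B measured by AlphaLISA after 16 hr, decreased signal indicating inhibition.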
# HepG2 tox: kills HepG2 cells in TGF-b inhibitor counter-screen; HepG2 CAGA-GFP viability, ATP luminescence, 18 h; Potency, µM (doses to about 46.1 µM), inactives show at the highest dose activity change, negative = cytotoxicity, actives largely listed as cytotoxic; actives 0.76% (n = 410,000); also: potency is read from the fitted curve at half-maximal effect
#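 HepG2 CAGA-GFP cells (1000/well, DMEM with 1% FBS) received compound, then TGF-beta at 500 pg/mL final, and were incubated 18 hours at 37 degrees C. Viability was read by CellTiter-Glo luminescence. Media-only wells were set as complete cell-killing and DMSO as no toxicity.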
# S-ASM inh: inhibitors of human secretory acid sphingomyelinase; P17405; placental ASM, HMU-PC fluorogenic substrate, 60 min; Potency, µM (titrated, usually from 57.5 µM), for the others: at the top dose activity change, negative = inhibition, most hits filed as inhibitors; actives 0.006% (n = 340,000); AID 504937; also: potency is read from the fitted curve at half-maximal effect
# Target sequence (P17405 47-631 limits assumed): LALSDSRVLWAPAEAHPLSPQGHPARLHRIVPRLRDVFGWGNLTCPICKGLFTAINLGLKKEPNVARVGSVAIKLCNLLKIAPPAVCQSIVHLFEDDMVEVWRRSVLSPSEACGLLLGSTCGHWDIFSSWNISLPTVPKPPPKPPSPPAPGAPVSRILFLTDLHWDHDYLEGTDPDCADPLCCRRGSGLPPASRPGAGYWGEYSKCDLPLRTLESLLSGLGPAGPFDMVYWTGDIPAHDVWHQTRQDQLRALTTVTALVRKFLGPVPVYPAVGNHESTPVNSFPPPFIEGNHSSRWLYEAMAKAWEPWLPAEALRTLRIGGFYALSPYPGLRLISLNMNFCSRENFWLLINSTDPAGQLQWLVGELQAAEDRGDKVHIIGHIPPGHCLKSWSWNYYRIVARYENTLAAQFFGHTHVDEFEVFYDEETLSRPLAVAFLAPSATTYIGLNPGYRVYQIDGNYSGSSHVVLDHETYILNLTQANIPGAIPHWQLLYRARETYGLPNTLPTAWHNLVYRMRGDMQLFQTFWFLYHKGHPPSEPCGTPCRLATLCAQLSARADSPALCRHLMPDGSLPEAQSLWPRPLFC
#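 HMU-PC0 cleavage (9 uM final) by human placental ASM, 60 min at 37 °C following 10 min compound exposure at RT; stopped at pH 10, fluorescence Ex 386/Em 447 nm.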
# Starred values were filed as active, the others as inactive; i = inactive; ? = inconclusive; . = no result shown. Compounds with a hit are over-represented: about 19% of the library has one in this group of screens. Unless noted, calls follow the shape of the dose curve; as a rule, active = well fitted curve in the direction sought with a large enough effect; inconclusive = small, poorly fitted or top-dose-only effect, or another doubt; inactive = no such curve, though single readings can be large; an effect the other way counts as inactive or inconclusive.
SMILES,TGFb inhibitor,DT40 TDP1 no CPT,DT40 TDP1 CPT,IL1B secr inh,HepG2 tox,S-ASM inh
CN(C)C(=O)COC(=O)c1ccccc1OCC(=O)Nc1ccc(Br)cc1,4%,?,?,.,-5%,.
NC(=S)NN=C1CCCCCCCCC1,0%,?,?,-8,-37%,-3%
O=C(Nc1cccc(NC(=O)c2ccccc2[N+](=O)[O-])n1)c1ccccc1[N+](=O)[O-],9%,9.2µM*,6.5µM*,6,1%,-2%
Cc1cc(=O)c2cc(C(=O)Nc3ccccc3)ccc2[nH]1,35%,-16%,-15%,.,6%,.
COc1cc(SC)ccc1C(=O)Nc1cccc(S(=O)(=O)NC2=NCCC2)c1,-5%,-14%,-25%,?,-19%,4%
CC1CCN(S(=O)(=O)c2nnc(NC(=O)COc3ccccc3)s2)CC1,10%,-4%,-2%,-2,2%,-2%
COc1ccc(N2CCN(C(=O)c3ccc(CS(=O)(=O)c4ccccc4C)o3)CC2)cc1,?,?,?,19,-39%,0%
CCOc1ccc(NC(=O)CCNC(=O)Cn2ccc3ccccc3c2=O)cc1,7%,-5%,4%,0,2%,-1%
CCOc1ccc(S(=O)(=O)Nc2cccc(C(=O)NCCCN3CCCC3=O)c2)cc1,-1%,-26%,-28%,0,-4%,4%
Cc1cccc(NC(=O)C(=O)NCC(c2cccnc2)N2CCc3ccccc3C2)c1C (stereo not given),-39%,16µM*,16µM*,.,-19%,.
COCc1c(C(=O)N2CCN(c3ncccn3)CC2)oc2ccccc12,3%,?,15µM*,10,-13%,-7%
O=C(CN1CCN(c2ncccn2)CC1)Nc1ccccc1-n1cccc1,-15%,13µM*,?,-23,-16%,-4%
O=[N+]([O-])c1cc(-c2nc(-c3ccncc3)no2)ccc1Cl,-6%,?,10µM*,-118*,-41%,-11%
CCC(=O)NC(Cc1ccccc1)c1nc2ccccc2[nH]1 (stereo not given),-27%,0%,7%,-4,-36%,2%
CC1(C(=O)NCc2cccc3ccccc23)CCN1C(=O)C1(c2ccccc2)CC1 (stereo not given),5%,?,?,-3,-8%,.
Cc1cccc2c1-c1sc(C(=O)NCCCN3CCCC(C)C3)cc1CO2 (stereo not given),?,21µM*,?,-18,-100%,i
N#Cc1ccccc1CSc1nc(N)cc(N)n1,12%,-8%,-6%,22,-12%,-1%
Cc1cccc(NC(=O)Cn2nc(-c3ccccc3)c3cnc4ccccc4c32)c1,-4%,-45%,16µM*,.,-48%,.
COc1cccc(-c2ccc3ncnc(N4CCN(C)CC4)c3c2)c1,.,23µM*,13µM*,.,.,.
Cc1ccc(C(=O)c2cc([N+](=O)[O-])ccc2N2CCOCC2)c(C)c1,?,0.92µM*,0.82µM*,21,30%,-9%
Cc1csc[n+]1CC(=O)c1ccc(I)cc1,-4%,?,16µM*,.,-31%,.
CN(C)C(=O)c1ccc(Nc2nnc(-c3ccc(O)cc3)c3ccccc23)cc1,1%,?,?,-55*,-6%,20%
O=C(c1ccco1)N1CCN(c2ncnc3sc4c(c23)CCC4)CC1,-13%,20µM*,?,0,-61%,0%
COc1ccc(-c2[nH]ncc2N=Nc2ccccc2)cc1,?,?,?,-68*,-31%,-18%
COc1ccccc1NS(=O)(=O)c1cc(NC(=O)c2cccnc2)ccc1N1CCCCC1,?,23µM*,?,?,14%,-11%
SMILES,TGFb inhibitor,DT40 TDP1 no CPT,DT40 TDP1 CPT,IL1B secr inh,HepG2 tox,S-ASM inh
Nc1c(N(CCCO)C(=O)C2CCCCC2)c(=O)[nH]c(=O)n1Cc1ccccc1,1%,13%,-8%,-7,-15%,12%
CCOc1ccc(NS(=O)(=O)c2ccc(-c3cnc(C4CC4)o3)cc2)cc1,?,9.2µM*,?,39,-12%,?
Cc1c(Cl)cccc1NC(=O)CSCC(N)=O,19%,-5%,-2%,22,-6%,1%
CC(C)CN(CCCNC(=O)CN1C(=O)COc2ccc(S(=O)(=O)N3CCOCC3)cc21)CC(C)C,10%,9%,2%,1,6%,4%
Cc1cccc(-n2ncc3c(NC4CCCCC4)ncnc32)c1,-24%,?,?,?,-3%,-2%
COc1ccc(NC(=O)Nc2c(O)ccc3ccccc23)cc1,?,?,?,15,-104%,51%
O=C1c2ccccc2NC(c2c(Cl)cccc2Cl)N1Cc1ccccc1 (stereo not given),?,18µM*,16µM*,?,-2%,363%
COc1cccc(NC(=O)c2ccc(S(=O)(=O)N3CCCC3)cc2)c1,-5%,-6%,1%,?,-7%,-4%
Cc1ccc(-c2noc(CCCC(=O)NCc3ccco3)n2)cc1,?,18µM*,?,.,-28%,.
C=CCn1c(SC(C)C(=O)c2c(N)n(C)c(=O)n(C)c2=O)nnc1-c1ccoc1C (stereo not given),-16%,-24%,0%,0,-18%,1%
Cc1ccc(C)c(Cn2c(SCC(=O)N(C)Cc3ccccc3)nc3ccccc32)c1,?,26µM*,26µM*,.,-7%,.
Cc1cc(C)n(-c2nc(NCCC(C)C)c3c4c(sc3n2)COC(C)(C)C4)n1,-2%,16µM*,9.2µM*,-2,-7%,10%
COc1ccc(N(CC(=O)Nc2ccc(Cl)cc2C)S(=O)(=O)c2ccccc2)c(OC)c1,-22%,18µM*,?,.,-32%,.
Fc1ccc(Nc2ncnc3onc(-c4ccc(Cl)cc4)c23)cc1Cl,?,18µM*,?,.,-10%,.
COC(=O)COc1ccc(/C=C2\SC(=O)N(CC(=O)Nc3ccccc3F)C2=O)cc1,10%,2%,0%,5,7%,120%
COCCCNCCC(CCC(C)C)c1ccc2c(c1)OCO2 (stereo not given),-7%,21µM*,?,-70*,-33%,-4%

# Compound activity: PubChem, National Center for Advancing Translational Sciences (NCATS)
